In all, about 220,000 compounds went through this assay and about 8,200 (3.7%) were called active. The full list was thinned out, with actives kept by preference. A number with no mark means an inactive call.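 The calls were made as follows: active = compounds that reduced the stress-induced luciferase reporter signal by more than about 70% of percent inhibition (limit read from the data); inactive = the rest.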 Residues, ends and D or L forms follow the SMILES beside them. *: point of attachment. Bz = O=C(c1ccccc1)*
Assay: inhibitors of CHOP promoter induction, primary screen, cell-based, unfolded protein response, luciferase reporter (AID 2732);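 also: 0% = tunicamycin plus vehicle and 100% = wells without tunicamycin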
Settings: CHO-K1 CHOP-promoter luciferase, tunicamycin-induced, 15-18 h; at 10 µM; active compounds read high
`CC1CCN(c2ccc([N+](=O)[O-])c(SCCO)c2)CC1` gave an inhibition of 7.43%. For `COc1cc(/C=C(\C#N)c2nc3c(s2)CC(C)CC3)ccc1O` (centres undefined), the inhibition was 93.6% (active). `O=C(NCC1CCCO1)c1ccccc1-c1nc(-c2ccccc2Cl)no1` (centres undefined) showed an inhibition of -0.61%. With `O=C(c1ccc(Cl)cc1)c1cnc(Nc2ccccc2)s1` the inhibition was 70.1% (active). For `Cn1c(=O)c2c(nc(N/N=C/c3cccs3)n2Cc2ccc(Br)cc2)n(C)c1=O`, the inhibition was 79.6% (active). In the case of `O=c1c2ccccc2cnn1Cc1n[nH]c(=S)n1-c1ccccc1F`, the inhibition is reported as 5.73%. In the case of `COC(=O)N(NC(=O)C(O)(C(C)C)C(C)C)c1ccccc1`, the inhibition is reported as 16%. Molecule `CCn1c2ccccc2c2cc(NC(=S)N3CCOCC3)ccc21` has an inhibition of 30.3%. Molecule `c1ccc(Nc2nc(-c3ccncc3)cs2)nc1` has an inhibition of 56.5%. In the case of `CCOC(=O)NNc1cc(C(F)(F)F)ccn1`, the inhibition is reported as -10.6%. `O=C(NC(Cc1ccccc1)C(=O)N1CCCC1C(=O)O)c1ccccc1` (stereo not drawn) (Bz-Phe-Pro-OH; configuration not given here) showed an inhibition of -0.39%. `O=C(CNS(=O)(=O)c1cccc(C(F)(F)F)c1)Nc1ccccc1F` gave an inhibition of -2.12%. `O=C(Nc1ccccc1F)c1ccccc1-c1ccccc1` showed an inhibition of 1.92%. `CCOC(=O)CNC(=O)CSc1nc2cccnc2n1CC` gave an inhibition of 5.31%. With `O=[N+]([O-])c1ccc(N/N=C2/CCCCC2c2ccccn2)c([N+](=O)[O-])c1` (centres undefined) the inhibition was 80.1% (active). In the case of `O=C(NNS(=O)(=O)c1ccccc1)c1cnn(-c2ccc(Cl)cc2)c1C(F)(F)F`, the inhibition is reported as -3.7%. For `Cc1ccccc1-c1n[nH]c(=S)n1/N=C/c1ccc(-c2ccccc2Br)o1`, the inhibition was 72.8% (active). `CC#CC[N+](C)(C)CCCCCC` gave an inhibition of -9.84%. `CCNC(=O)CCc1nc(-c2ccc(C)cc2)no1` gave an inhibition of 11.2%. With `CN1C(=O)/C(=C/c2ccc(C(=O)NC3CCCC3)cc2)Oc2ccccc21` the inhibition was 101% (active). In the case of `CCN(c1ccc(NC(=O)COC(=O)CCc2nc3ccccc3n2-c2ccccc2)cc1)C(C)C`, the inhibition is reported as 79% (active). `O=C(Nc1ccccc1)Nc1nc2ccccc2s1` gave an inhibition of -20.1%. `C/C(=N\NC(=S)NCc1ccccc1)c1ccc(Cl)cc1` gave an inhibition of 16.1%. With `C#CCOCCOCCOCCNc1nc(N2CCN(C(=O)[C@H](CCC(=O)O)n3cc(C(N)CO)nn3)CC2)nc(N2CCN(C(=O)[C@H](CCCCN)n3cc(C(N)[C@H](C)CC)nn3)CC2)n1` (some centres undefined) the inhibition was -9.04%. In the case of `Cc1ccc(Cc2nc(-c3cccc(C)c3)no2)cc1`, the inhibition is reported as 83.2% (active). Work on `Nc1ccc(C(=O)OCC(=O)NC2CCS(=O)(=O)C2)cc1[N+](=O)[O-]` (centres undefined) yielded an inhibition of 3.77%. Work on `O=C(Nc1cccc([N+](=O)[O-])c1)Nc1ccc(Cl)cn1` yielded an inhibition of 2.82%. In the case of `Cc1nc(SCC(=O)c2ccccc2)c([N+](=O)[O-])[nH]1`, the inhibition is reported as 7.53%. With `C=C(C)Cn1c(C)cc(C)c(S(=O)(=O)c2ccccc2C)c1=O` the inhibition was 72.7% (active). `CCn1nccc1C(=O)Nc1ccc(Cl)c(Cl)c1` gave an inhibition of 0.72%. `Cc1cc2c(cc1C)N(Cc1ccccc1)C1=NCCCN12` gave an inhibition of 17.9%. Molecule `COc1c(N2CCN(C(=S)Nc3ccccc3F)C(C)C2)c(F)cc2c(=O)c(C(=O)O)cn(C3CC3)c12` (centres undefined) has an inhibition of 2.97%. With `CCNc1nc(SCCOc2ccccc2)nc(N(C)C)n1` the inhibition was 90.8% (active). Molecule `Cc1cc2ccccc2n1CCC(=O)O` has an inhibition of 6.98%. `O=C1[C@@H]2C(c3cccnc3)=NO[C@@H]2C(=O)N1c1ccc(Cl)cc1Cl` gave an inhibition of 19.2%. Molecule `COc1ccc(Cl)cc1S(=O)(=O)N1CCC(O)(c2ccc(Cl)cc2)CC1` has an inhibition of 19.7%. With `Cc1nc(C)c(C(=O)N(c2ccc(C)c(C)c2)C(C(=O)NCc2ccco2)c2ccccc2)s1` (centres undefined) the inhibition was -35.7%. `CCOCCn1c(-c2ccccc2)nc2ccccc21` gave an inhibition of 5.67%. For `CC(=O)Nc1nc2c(s1)C(=O)NCC(C)(C)C2`, the inhibition was 12.8%. For `Cc1cccc(N(C)C(=O)c2cc3c(=O)[nH]c4ccc(C)cc4c3s2)c1`, the inhibition was 80.4% (active). Molecule `COc1cc(OC)nc(S(C)(=O)=O)n1` has an inhibition of -18.2%. In the case of `CCOC(=O)c1sc2nc(CSc3ccccc3)[nH]c(=O)c2c1C`, the inhibition is reported as 63.4%. Molecule `Cc1ccc(NC(=O)COC(=O)CCc2nc3ccccc3n2-c2ccccc2)c(C)c1` has an inhibition of 2.62%. `O=C(NCc1csc(-c2cccs2)n1)C1CC1` showed an inhibition of 21.8%. With `CCOc1ccc(S(=O)(=O)NCCSc2ccccc2)cc1` the inhibition was 95.6% (active). For `O=c1ccnc(Nc2ccc(Cl)cc2)[nH]1`, the inhibition was -1.5%. In the case of `COc1ccc(Cl)cc1NC(=O)CCN1CCOCC1`, the inhibition is reported as 5.05%. Molecule `CC(CO)(CO)NC(=O)c1ccc(=O)[nH]n1` has an inhibition of 0.5%. `CCC1(C)Cc2c(sc3nc(SC)[nH]c(=O)c23)CO1` (centres undefined) showed an inhibition of 10%. With `CN(C(=O)Nc1ccc(Cl)cc1)n1cnc2ccccc2c1=O` the inhibition was 20.1%. For `CC12C(=O)N(c3ccccc3)C(=O)C1C(c1ccccc1)N1CCCN12` (centres undefined), the inhibition was 7.95%. In the case of `COc1ccc(C(=O)N2CC3(C)CC2CC(C)(C)C3)cc1OC` (centres undefined), the inhibition is reported as -6.24%. `C#CCNc1ccc(C(=O)OCC)cc1` showed an inhibition of -15.6%. `CSc1nc(C)cc(SC(C(C)=O)C(=O)Nc2ccccc2)n1` (centres undefined) showed an inhibition of 9.45%. Work on `COc1ccc(CCN2C(=O)CC(N3CCC(C(N)=O)CC3)C2=O)cc1OC` (centres undefined) yielded an inhibition of -9.45%. In the case of `CCN(CC)c1ccc(NC(=O)C2CCC(CNc3c(N4CCCC4)c(=O)c3=O)CC2)c(C)c1` (centres undefined), the inhibition is reported as -9.36%. `Cc1cccc(N(CC(=O)N=Nc2c(O)[nH]c3ccccc23)S(C)(=O)=O)c1C` showed an inhibition of 27%. `NC(=O)COc1ccc(NC(=O)c2ccccc2-c2ccccc2)cc1` showed an inhibition of 6.67%. For `CC(O)c1nc2c(c(=O)n(C)c(=O)n2C)n1C` (centres undefined), the inhibition was 10.6%. `CCc1ccnc(NS(=O)(=O)c2ccc3c(c2)OCCO3)c1` gave an inhibition of 16.7%. For `COc1ccc(-c2cc(C(F)(F)F)nc(S(C)(=O)=O)n2)cc1OC`, the inhibition was 109% (active). In the case of `COc1ccccc1C1C2=C(COC2=O)Nc2cc3c(cc21)OCO3` (centres undefined), the inhibition is reported as 23.1%. For `O=C(COc1ccc(Cl)cc1)N1CCN(c2cccc(C(F)(F)F)c2)CC1`, the inhibition was 86.3% (active). With `CCCc1cc(-c2nc(-c3ccc(C)cc3)cs2)ccn1` the inhibition was 39.6%.
